# The supplement of paper PMC8728848
# Shown is part of a subset that was picked to be rich in the strongest signals.
# B1: CLEC5A (Homo sapiens), Q9NY25 (protein)
# chain: MNWHMIISGLIVVVLKVVGMTLFLLYFPQIFNKSNDGFTTTRSYGTVSQIFGSSSPSPNGFITTRSYGTVCPKDWEFYQARCFFLSTSESSWNESRDFCKGKGSTLAIVNTPEKLKFLQDITDAEKYFIGLIYHREEKRWRWINNSVFNGNVTNQNQNFNCATIGLTKTFDAASCDISYRRICEKNAK
# Legend:
# Test in all cases: glycan array binding signal (z-score within array); higher = stronger binding
# Settings in all cases: glycan notation: IUPAC condensed, linker removed
# [1] = biological target: Glc(a1-6)Glc(a1-6)Glc(a1-6)Glc(a1-6)Glc
# How it was run: (§1)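 Negative Z-scores can be read as non-binding. The Z-score is calculated within each array and then averaged across arrays of one protein sequence at different concentrations or buffers and across linkers. Arrays, 3228 in all, were curated from the Consortium for Functional Glycomics database and kept only where the protein sequence was available.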
# [2] = biological target: Glc(a1-6)Glc(a1-6)Glc(a1-6)Glc(a1-6)Glc(a1-6)Glc(a1-6)Glc
# How it was run: as §1
# [3] = biological target: Glc(a1-6)Glc(a1-6)Glc(a1-6)Glc(a1-6)Glc(a1-6)Glc(a1-6)Glc(a1-6)Glc(a1-6)Glc(a1-6)Glc(a1-6)Glc(a1-6)Glc(a1-6)Glc
# How it was run: as §1
# [4] = biological target: Glc(b1-3)Glc(b1-3)Glc(b1-3)Glc(b1-3)Glc
# How it was run: as §1
# [5] = biological target: Glc(b1-3)Glc(b1-3)Glc(b1-3)Glc(b1-3)Glc(b1-3)Glc(b1-3)Glc
# How it was run: as §1
# Glc(b1-4)Glc = biological target: Glc(b1-4)Glc
# How it was run: as §1
# [6] = biological target: Glc(b1-6)Glc(b1-6)Glc(b1-6)Glc(b1-6)Glc(b1-6)Glc(b1-6)Glc(b1-6)Glc(b1-6)Glc(b1-6)Glc(b1-6)Glc(b1-6)Glc
# How it was run: as §1
# GlcA(b1-3)Gal = biological target: GlcA(b1-3)Gal
# How it was run: as §1
# [7] = biological target: GlcA(b1-3)Gal(b1-4)GlcNAc(b1-3)Gal(b1-4)Glc
# How it was run: as §1
# [8] = biological target: GlcA(b1-3)GlcNAc(b1-4)GlcA(b1-3)GlcNAc
# How it was run: as §1
# [9] = biological target: GlcA3S(b1-3)Gal(b1-4)GlcNAc(b1-3)Gal(b1-4)Glc
# How it was run: as §1
# [10] = biological target: GlcNAc(a1-4)Gal(b1-3)[Fuc(a1-2)]Gal
# How it was run: as §1
# [11] = biological target: GlcNAc(a1-4)Gal(b1-4)GlcNAc
# How it was run: as §1
# [12] = biological target: GlcNAc(a1-4)Gal(b1-4)GlcNAc(b1-3)Gal(b1-4)[Fuc(a1-3)]GlcNAc(b1-3)Gal(b1-4)[Fuc(a1-3)]GlcNAc
# How it was run: as §1
# GlcNAc(b1-3)Gal(b1-4)Glc = biological target: GlcNAc(b1-3)Gal(b1-4)Glc
# How it was run: as §1
# [13] = biological target: GlcNAc(b1-3)Gal(b1-4)GlcNAc(b1-2)Man(a1-3)[GlcNAc(b1-3)Gal(b1-4)GlcNAc(b1-2)Man(a1-6)]Man(b1-4)GlcNAc(b1-4)[Fuc(a1-6)]GlcNAc
# How it was run: as §1
# [14] = biological target: GlcNAc(b1-3)Gal(b1-4)GlcNAc(b1-3)Gal(b1-4)GlcNAc(b1-3)Gal(b1-4)GlcNAc(b1-3)Gal(b1-4)GlcNAc(b1-2)Man(a1-3)[GlcNAc(b1-3)Gal(b1-4)GlcNAc(b1-3)Gal(b1-4)GlcNAc(b1-3)Gal(b1-4)GlcNAc(b1-3)Gal(b1-4)GlcNAc(b1-2)Man(a1-6)]Man(b1-4)GlcNAc(b1-4)[Fuc(a1-6)]GlcNAc
# How it was run: as §1
# Kdn(a2-6)Gal = biological target: Kdn(a2-6)Gal
# How it was run: as §1
# Man(a1-2)Man = biological target: Man(a1-2)Man
# How it was run: as §1
# [15] = biological target: Man(a1-2)Man(a1-6)[Man(a1-3)]Man(a1-6)[Man(a1-2)Man(a1-2)Man(a1-3)]Man
# How it was run: as §1
# [16] = biological target: Man(a1-3)[Man(a1-6)]Man(a1-6)[Man(a1-3)]Man(b1-4)GlcNAc(b1-4)GlcNAc
# How it was run: as §1
# [17] = biological target: Neu5Ac(a2-3)Gal(b1-3)GlcNAc(b1-4)Gal(b1-4)Glc
# How it was run: as §1
# [18] = biological target: Neu5Ac(a2-3)Gal(b1-3)GlcNAc6S
# How it was run: as §1
# [19] = biological target: Neu5Ac(a2-3)Gal(b1-4)[Fuc(a1-3)]GlcNAc(b1-3)GalNAc
# How it was run: as §1
# [20] = biological target: Neu5Ac(a2-3)Gal(b1-4)[Fuc(a1-3)]GlcNAc(b1-4)GalNAc(b1-3)Gal(b1-4)Glc
# How it was run: as §1
# [21] = biological target: Neu5Ac(a2-3)Gal(b1-4)[Fuc2Me(a1-3)]GlcNAc(b1-3)Gal
# How it was run: as §1
# [22] = biological target: Neu5Ac(a2-3)Gal6S(b1-4)[Fuc(a1-3)]GlcNAc
# How it was run: as §1
# [23] = biological target: Neu5Ac(a2-6)Gal(b1-3)GlcNAc(b1-3)[Fuc(a1-3)[Gal(b1-4)]GlcNAc(b1-6)]Gal(b1-4)Glc
# How it was run: as §1
# [24] = biological target: Neu5Ac(a2-6)Gal(b1-4)GlcNAc(b1-2)Man(a1-3)[Neu5Ac(a2-3)Gal(b1-4)GlcNAc(b1-2)Man(a1-6)]Man(b1-4)GlcNAc(b1-4)GlcNAc
# How it was run: as §1
# [25] = biological target: Neu5Ac(a2-6)Gal(b1-4)GlcNAc(b1-3)Gal(b1-4)GlcNAc(b1-3)GalNAc
# How it was run: as §1
# [26] = biological target: Neu5Ac(a2-6)Gal(b1-4)GlcNAc(b1-3)Gal(b1-4)[Fuc(a1-3)]GlcNAc(b1-3)Gal(b1-4)[Fuc(a1-3)]GlcNAc
# How it was run: as §1
# [27] = biological target: Neu5Ac(a2-8)Neu5Ac(a2-3)[Gal(b1-3)GalNAc(b1-4)]Gal(b1-4)Glc
# How it was run: as §1
# [28] = biological target: Neu5Ac(a2-8)Neu5Ac(a2-8)Neu5Ac(a2-3)[Gal(b1-3)GalNAc(b1-4)]Gal(b1-4)Glc
# How it was run: as §1
# [29] = biological target: Neu5Ac(b2-6)Gal(b1-4)GlcNAc
# How it was run: as §1
# Neu5Ac(b2-6)GalNAc = biological target: Neu5Ac(b2-6)GalNAc
# How it was run: as §1
# [30] = biological target: Neu5Ac9Ac(a2-3)Gal(b1-3)GlcNAc
# How it was run: as §1
# [31] = biological target: Neu5Gc(a2-8)Neu5Ac(a2-3)Gal(b1-4)GlcNAc
# How it was run: as §1
# [32] = biological target: Xyl(b1-2)[Man(a1-3)][Man(a1-6)]Man(b1-4)GlcNAc(b1-4)[Fuc(a1-3)]GlcNAc
# How it was run: as §1
binder,measurement,setting,value
B1,glycan array binding signal (z-score),[1],-0.32
same,glycan array binding signal (z-score),[2],1.51
same,glycan array binding signal (z-score),[3],2.19
same,glycan array binding signal (z-score),[4],6.52
same,glycan array binding signal (z-score),[5],1.8
same,glycan array binding signal (z-score),Glc(b1-4)Glc,-0.371
same,glycan array binding signal (z-score),[6],1.8
same,glycan array binding signal (z-score),GlcA(b1-3)Gal,-0.34
same,glycan array binding signal (z-score),[7],-0.32
same,glycan array binding signal (z-score),[8],-0.32
same,glycan array binding signal (z-score),[9],-0.074
same,glycan array binding signal (z-score),[10],-0.32
same,glycan array binding signal (z-score),[11],-0.125
same,glycan array binding signal (z-score),[12],1.74
same,glycan array binding signal (z-score),GlcNAc(b1-3)Gal(b1-4)Glc,6.6
same,glycan array binding signal (z-score),[13],-0.014
same,glycan array binding signal (z-score),[14],1.7
same,glycan array binding signal (z-score),Kdn(a2-6)Gal,-0.32
same,glycan array binding signal (z-score),Man(a1-2)Man,1.03
same,glycan array binding signal (z-score),[15],-0.249
same,glycan array binding signal (z-score),[16],0.488
same,glycan array binding signal (z-score),[17],-0.012
same,glycan array binding signal (z-score),[18],0.026
same,glycan array binding signal (z-score),[19],1.67
same,glycan array binding signal (z-score),[20],-0.32
same,glycan array binding signal (z-score),[21],0.548
same,glycan array binding signal (z-score),[22],0.366
same,glycan array binding signal (z-score),[23],0.258
same,glycan array binding signal (z-score),[24],-0.161
same,glycan array binding signal (z-score),[25],-0.189
same,glycan array binding signal (z-score),[26],-0.16
same,glycan array binding signal (z-score),[27],-0.133
same,glycan array binding signal (z-score),[28],-0.191
same,glycan array binding signal (z-score),[29],-0.302
same,glycan array binding signal (z-score),Neu5Ac(b2-6)GalNAc,-0.184
same,glycan array binding signal (z-score),[30],-0.191
same,glycan array binding signal (z-score),[31],-0.121
same,glycan array binding signal (z-score),[32],-0.32
